For 39 molecules, z-score results are on record in PubChem BioAssay.

The source made the active and inactive calls.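 How the source made its calls: active means z-score of at least 1.8 in each of two replicates, scored against plate mean and spread of sample wells; inactive means the rest.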

A short description of this test: galactose survival enhancers in mitochondrial complex I cybrids – cell-based, galactose medium, ATP luminescence, primary screen (AID 1645843).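 Further: positive z means more ATP and so rescue of galactose-driven cybrid death.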 The conditions noted are these: complex I mutant cybrid cells, 72 h, hits give high values.
As to `OC[C@@H](Cc1ccccc1)NC1CCCCCC1`, the z-score is -0.55 (inactive).
The value for `c1ccc(Cc2noc(-c3cccc4nccnc34)n2)cc1` was 2.6 (active); that for `Cc1cc(C)c(CN[C@@H](C)C(C)C)c(C)c1CO` was -0.51 (inactive).
The same measure for `CN1CCN(C2CCCCCC2)CC1CCO` (centres undefined): -0.575 (inactive); for `CCC(Nc1ncc(C)c(-c2cnn(C)c2)n1)c1nc2ccc(C)cc2[nH]1` (centres undefined): -0.955 (inactive).
The value for `CCCn1cc(-c2ccnc(NCc3cn4cccc(C)c4n3)n2)c(C)n1` was -1.07 (inactive).
`Cc1nsc(NC(=O)N2CCC(C(=O)N3CCCC3)CC2)n1`: the z-score was -0.375 (inactive).
For `CC(C)(C)c1cn(CC2CCCN(C(=O)c3cn4cccnc4n3)C2)nn1` (centres undefined), the z-score was 0.425 (inactive).
The same measure for `O=c1c2cccc(C(F)(F)F)c2ncn1Cc1ccc(Cl)s1`: -0.515 (inactive).
The same measure for `CCCCC(CC)CN1CCC(n2cc(CNC)nn2)CC1` (centres undefined): 1 (inactive); for `CCN(C)Cc1ccc(-c2nc(C(F)(F)F)c(C)c(=O)[nH]2)cc1`: 0.97 (inactive).
The value for `CC(C)(O)c1cn(C2CCN(C(=O)C3CC34CCCC4)CC2)nn1` (centres undefined) was -0.475 (inactive).
`CC(C)c1ncc(-c2cc(C(=O)N3CCC(C)(C)C3)c3ccccc3n2)cn1`: the z-score is 2.19 (active).
The same measure for `COc1ccc2c(c1)CC(c1nc(Cc3cccs3)no1)CO2` (centres undefined): -0.1 (inactive).
The value for `COCCN(C)Cc1ccc(-c2nc(C)c(C)c(=O)[nH]2)cc1` was -0.545 (inactive).
The same measure for `Cc1ccn2cc(C(=O)N(CC(C)C)CC(C)C)nc2c1`: -0.515 (inactive).
Turning to `NC1CCN(C2CCN(c3cccc(-c4ccccc4)c3)CC2)CC1`, the z-score was -1.03 (inactive).
The value for `Cc1nsc(NC(=O)N2CCCC2C)n1` (centres undefined) was -0.04 (inactive); that for `O=C(Nc1cccc(N2CCCC2=O)c1)c1cc(C(F)(F)F)ccc1Cl` was -0.405 (inactive).
The value for `c1ccc(-n2cc(-c3ccnc(NCc4cnc5ccccn45)n3)cn2)cc1` was -1.09 (inactive).
The same measure for `CCCC(C)N(CC)C(=O)c1ccc(C#CC(C)(C)O)o1` (centres undefined): -0.525 (inactive).
Take `CC(C)CN(C)Cc1cn(C2CCN(C3CCCCCC3)CC2)nn1`: the z-score is -0.485 (inactive).
The same measure for `COc1ccc2c(C(=O)N(C)CCc3ccccn3)cc(-c3cnn(C)c3)nc2c1`: -0.54 (inactive); for `Cc1ccc(CCC(=O)N(C)Cc2cnn(C(C)C)c2)cc1C`: -0.565 (inactive).
As to `Cc1nsc(NC(=O)N2CCCN(c3ccc(F)cc3)CC2)n1`, the z-score was -0.27 (inactive).
For the molecule `O=C(c1cn2cccnc2n1)N1CCCC(Cn2cc(C3CCCC3)nn2)C1` (centres undefined), the z-score was -0.49 (inactive).
`FC(F)(F)c1cccc(Cc2noc(CCCN3CCCCC3)n2)c1`: the z-score was 0.61 (inactive).
The value for `CCC(=O)N(CC)c1cc(C)ccc1OC1(C(=O)O)CCSCC1` was -0.47 (inactive); that for `Cc1cc(N2CCCC(Cn3cc(CN)nn3)C2)nc(-c2ccccc2O)n1` (centres undefined) was -0.9 (inactive); that for `O=C(CN1CCOC1=O)NCCc1cccc(F)c1` was -0.505 (inactive).
The value for `CCn1ncc2[nH]c(-c3c(OC)ccc4ccccc34)nc21` was 0.04 (inactive); that for `Cc1cc(C(=O)N2CCCC(C)C2)c2ccc(C)c(C)c2n1` (centres undefined) was -0.505 (inactive).
`CCc1ncc(C(=O)N2CCCC(Cn3cc(-c4ccccc4)nn3)C2)cn1` (centres undefined): the z-score was 0.19 (inactive).
The value for `Cc1ccc2c(C(=O)N3CCCCC3C)cc(-c3cnn(C(C)C)c3)nc2c1` (centres undefined) was -0.16 (inactive); that for `Cc1ccsc1-c1cccc(C(=O)c2nccn2C)c1` was 0.225 (inactive).
Consider `Cc1nn(C)cc1-c1ccnc(N2CCCC(c3nc4c(C)cccc4[nH]3)C2)n1` (centres undefined), for which the z-score is -1.2 (inactive).
For the molecule `CCC1CN(C(=O)c2cc(-c3cnn(C)c3)nc3c(C)cccc23)CCN1C` (centres undefined), the z-score is -0.31 (inactive).
With `O=c1c2cccc(F)c2ncn1CCC1CCCCN1C1CCCC1` (centres undefined), the z-score was -0.825 (inactive).
The same measure for `Cc1ccc2c(C(=O)N3CCCC3c3nc(C)no3)cc(-c3cnn(C)c3)nc2c1` (centres undefined): -0.585 (inactive).
